According to PubChem BioAssay (EPA / NIEHS):
Several values for one entry are separate records, joined by “and”; a condition that tells them apart may be missing. Equal entries are not always repeated. A structure can be active in one record and inactive in another. Activity calls are given as the source filed them. Rule for the calls: active = hit-call score of the fitted dose curve at least 0.9, where 1 is the maximum; inactive = score below 0.9.

These compounds were tested on Interleukin-1 alpha (IL1a), IL1A (gene 3552) (assay: BSK_IMphg_IL1a: BioMAP Diversity Plus: IMphg Assay for Interleukin-1 alpha (IL1a) Biomarker Activity (AID 2284290)). Conditions: primary human endothelial cells with macrophages.
In short: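 Human venular endothelial cells co-cultured with macrophages, IMphg system. IL-1α is measured by ELISA 24 h after dosing and fitted in the positive direction against DMSO. Cytotoxicity is assessed by SRB staining of parallel cultures.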

| SMILES | AC50 | outcome |
| --- | --- | --- |
| O=C(CC(=O)C(F)(F)C(F)(F)C(F)(F)F)c1cccs1 | 47.6 µM (active) | inactive |
| O=P(O)(O)CCC(F)(F)C(F)(F)C(F)(F)C(F)(F)C(F)(F)C(F)(F)C(F)(F)C(F)(F)F | – | inactive |
| O=C(O)C(F)(F)OC(F)(F)C(F)(F)OC(F)(F)C(F)(F)OC(F)(F)C(F)(F)C(F)(F)C(F)(F)F | 44.1 µM (active) and 22.4 µM (active) | – |
| C=CC(=O)OCCC(F)(F)C(F)(F)C(F)(F)C(F)(F)C(F)(F)C(F)(F)C(F)(F)C(F)(F)F | – | inactive |
| O=S(=O)(O)C(F)(F)C(F)(F)C(F)(F)C(F)(F)C(F)(F)C(F)(F)C(F)(F)C(F)(F)C(F)(F)C(F)(F)F | – | inactive |
| OCC(F)(F)C(F)(F)C(F)(F)C(F)(F)C(F)(F)C(F)(F)C(F)(F)C(F)(F)C(F)(F)C(F)(F)C(F)(F)F | – | inactive |
| O=C(O)CCC(F)(F)C(F)(F)C(F)(F)C(F)(F)C(F)(F)C(F)(F)F | 5.95 µM (active) and 16.4 µM (active) and 20.5 µM (active) | – |
| CN(Cc1cnc2nc(N)nc(N)c2n1)c1ccc(C(=O)N[C@@H](CCC(=O)O)C(=O)O)cc1 | – | inactive |
| O=P(O)(O)CCC(F)(F)C(F)(F)C(F)(F)C(F)(F)C(F)(F)C(F)(F)F | – | inactive |
| CN(CCO)S(=O)(=O)C(F)(F)C(F)(F)C(F)(F)C(F)(F)C(F)(F)C(F)(F)C(F)(F)C(F)(F)F | – | inactive |
| O=C(O)CCC(F)(F)C(F)(F)C(F)(F)C(F)(F)C(F)(F)F | 9.45 µM (active) | inactive |
